Results: PubChem BioAssay AID1159580 (chemical genetic matrix, 2015)
Screen size: about 5,500 compounds; about 2,000 (36%) were called active. About 18% were inconclusive and are not listed. No stated cut-off is given here; in the data, active means normalized growth mostly below about 0.91 (no sharp cut-off); inconclusive means no clear call, values can overlap the other calls; inactive means mostly above about 0.92. This is one part of the list.

Experiment: chemical genetic growth profiling, strain panel (AID 1159580);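 further: tested at 20 µM; growth read once vehicle control cultures reached saturation at 30 °C; 1 = growth at the plate median or of vehicle wells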
Conditions: S. cerevisiae deletion strains, growth OD

Measured: normalized growth

C=C(C)C1CC=C(CO)CC1 (centres undefined)
inactive: locus YAL021C, strain ccr4, stronger effect = lower value 0.983 | locus YAL026C, strain drs2, stronger effect = lower value 0.978 | locus YAL030W, strain snc1, stronger effect = lower value 0.973 | locus YBL061C, strain skt5, stronger effect = lower value 0.991 | locus YBR009C, strain hhf1, stronger effect = lower value 0.994 | locus YBR023C, strain chs3, stronger effect = lower value 0.981 | locus YBR171W, strain sec66, stronger effect = lower value 0.95 | locus YBR231C, strain swc5, stronger effect = lower value 0.975 | locus YBR279W, strain paf1, stronger effect = lower value 0.983 | locus YCL011C, strain gbp2, stronger effect = lower value 0.963 | locus YCL016C, strain dcc1, stronger effect = lower value 0.983 | locus YCL061C, strain MRC1, stronger effect = lower value 0.978 | locus YCL069W, strain vba3, stronger effect = lower value 0.948 | locus YCR088W, strain abp1, stronger effect = lower value 0.963 | locus YDL005C, strain med2, stronger effect = lower value 0.961 | locus YDL040C, strain nat1, stronger effect = lower value 0.959 | locus YDR001C, strain nth1, stronger effect = lower value 0.963 | locus YDR069C, strain doa4, stronger effect = lower value 0.978 | locus YDR137W, strain rgp1, stronger effect = lower value 0.941 | locus YDR159W, strain sac3, stronger effect = lower value 0.943 | locus YDR297W, strain sur2, stronger effect = lower value 0.975 | locus YDR334W, strain swr1, stronger effect = lower value 0.938 | locus YDR335W, strain msn5, stronger effect = lower value 0.965 | locus YDR392W, strain spt3, stronger effect = lower value 0.844 | locus YEL003W, strain gim4, stronger effect = lower value 0.976 | locus YEL037C, strain rad23, stronger effect = lower value 0.955 | locus YEL061C, strain CIN8 (second series), stronger effect = lower value 0.946 | locus YER015W, strain faa2, stronger effect = lower value 0.976 | locus YER016W, strain bim1, stronger effect = lower value 0.969 | locus YER111C, strain swi4, stronger effect = lower value 0.963 | locus YFR010W, strain ubp6, stronger effect = lower value 0.98 | locus YGL167C, strain pmr1, stronger effect = lower value 0.96 | locus YGL173C, strain kem1, stronger effect = lower value 0.955 | locus YGL227W, strain vid30, stronger effect = lower value 0.965 | locus YGL240W, strain doc1, stronger effect = lower value 0.954 | locus YGL253W, strain hxk2, stronger effect = lower value 0.983 | locus YHR013C, strain ard1, stronger effect = lower value 0.982 | locus YHR027C, strain rpn1, stronger effect = lower value 0.976 | locus YHR030C, strain SLT2, stronger effect = lower value 1.06 | locus YHR079C, strain IRE1, stronger effect = lower value 1.05 | locus YHR142W, strain chs7, stronger effect = lower value 0.995 | locus YJL092W, strain hpr5, stronger effect = lower value 0.938 | locus YJL095W, strain BCK1 (second series), stronger effect = lower value 0.97 | locus YJL095W, strain BCK1, stronger effect = lower value 1.02 | locus YJL115W, strain asf1, stronger effect = lower value 0.953 | locus YJL129C, strain trk1, stronger effect = lower value 0.923 | locus YJL154C, strain vps35, stronger effect = lower value 0.962 | locus YJL164C, strain tpk1, stronger effect = lower value 0.987 | locus YJL166W, strain qcr8, stronger effect = lower value 0.972 | locus YJL187C, strain SWE1, stronger effect = lower value 0.968 | locus YJR066W, strain TOR1, stronger effect = lower value 0.997 | locus YKL160W, strain elf1, stronger effect = lower value 0.978 | locus YKR026C, strain gcn3, stronger effect = lower value 0.972 | locus YKR091W, strain srl3, stronger effect = lower value 0.953 | locus YLL001W, strain dnm1, stronger effect = lower value 0.988 | locus YLL026W, stronger effect = lower value 0.976 | locus YLL041C, strain sdh2, stronger effect = lower value 0.971 | locus YLR027C, strain aat2, stronger effect = lower value 0.993 | locus YLR113W, strain HOG1, stronger effect = lower value 1.01 | locus YLR221C, strain rsa3, stronger effect = lower value 1.01 | locus YLR258W, strain gsy2, stronger effect = lower value 0.979 | locus YLR262C, strain YPT6 (second series), stronger effect = lower value 0.954 | locus YLR320W, strain mms22, stronger effect = lower value 0.983 | locus YLR342W, strain FKS1, stronger effect = lower value 0.967 | locus YLR357W, strain rsc2, stronger effect = lower value 0.92 | locus YLR370C, strain arc18, stronger effect = lower value 0.938 | locus YLR384C, strain iki3, stronger effect = lower value 0.958 | locus YML120C, strain ndi1, stronger effect = lower value 0.974 | locus YMR058W, strain fet3, stronger effect = lower value 0.968 | locus YMR125W, strain sto1, stronger effect = lower value 0.931 | locus YMR129W, stronger effect = lower value 0.955 | locus YMR205C, strain PFK2, stronger effect = lower value 0.956 | locus YMR231W, strain pep5, stronger effect = lower value 0.971 | locus YNL071W, strain lat1, stronger effect = lower value 0.953 | locus YNL183C, strain NPR1, stronger effect = lower value 0.947 | locus YNL209W, strain ssb2, stronger effect = lower value 0.968 | locus YNL248C, strain rpa49, stronger effect = lower value 0.932 | locus YNL322C, strain KRE1 (second series), stronger effect = lower value 0.948 | locus YNR049C, strain mso1, stronger effect = lower value 0.951 | locus YOR001W, strain rrp6, stronger effect = lower value 0.969 | locus YOR070C, strain gyp1, stronger effect = lower value 0.97 | locus YOR080W, strain dia2, stronger effect = lower value 0.951 | locus YOR083W, strain WHI5, stronger effect = lower value 0.994 | locus YOR106W, strain vam3, stronger effect = lower value 0.989 | locus YOR231W, strain MKK1, stronger effect = lower value 1.05 | locus YOR265W, strain rbl2, stronger effect = lower value 0.968 | locus YOR270C, strain vph1, stronger effect = lower value 0.949 | locus YOR290C, strain snf2, stronger effect = lower value 0.96 | locus YPL051W, strain arl3, stronger effect = lower value 0.99 | locus YPL078C, strain atp4, stronger effect = lower value 0.979 | locus YPL106C, strain sse1, stronger effect = lower value 0.945 | locus YPL240C, strain hsp82, stronger effect = lower value 0.959 | locus YPL256C, strain CLN2, stronger effect = lower value 1.04
active: locus YDR195W, strain ref2 0.809 | locus YER155C, strain BEM2 (second series), stronger effect = lower value 0.793

C=C(C)C1CC=C(C(=O)O)CC1 (centres undefined)
inactive: locus YAL013W, strain DEP1, stronger effect = lower value 1.01 | locus YAL040C, strain CLN3, stronger effect = lower value 0.991 | locus YCL061C, strain MRC1 (second series), stronger effect = lower value 1.01 | locus YDR150W, strain NUM1, stronger effect = lower value 0.986 | locus YDR363W, strain ESC2, stronger effect = lower value 0.961 | locus YER002W, strain NOP16, stronger effect = lower value 1.02 | locus YGR229C, strain SMI1, stronger effect = lower value 0.978 | locus YMR263W, strain SAP30, stronger effect = lower value 0.997 | locus YMR307W, strain GAS1, stronger effect = lower value 0.996 | locus YNL175C, strain NOP13, stronger effect = lower value 1.01 | locus YNL197C, strain WHI3, stronger effect = lower value 1 | locus YNL224C, strain SQS1, stronger effect = lower value 1.01 | locus YOR083W, strain WHI5 (second series), stronger effect = lower value 0.961 | locus YPL241C, strain CIN2, stronger effect = lower value 1
